Data taken from PubChem BioAssay AID2108 (National Center for Advancing Translational Sciences (NCATS), 2009).
Results filed as inconclusive are left out. The source made the active and inactive calls. Calls come from the whole dose curve; as a rule, active = well fitted curve in the direction sought with a large enough effect; inconclusive = small, poorly fitted or top-dose-only effect, or effect the other way, or another doubt; inactive = no such curve, though single readings can be large or run the other way.

target: Alpha-galactosidase A (Homo sapiens) (UniProt P06280); assay: Confirmation of Inhibitors of Human alpha-Galactosidase Using Spleen Homogenate; settings: alpha-galactosidase enzyme activity; series mostly up to 56.2 µM
Sequence (P06280 32-429 limits assumed): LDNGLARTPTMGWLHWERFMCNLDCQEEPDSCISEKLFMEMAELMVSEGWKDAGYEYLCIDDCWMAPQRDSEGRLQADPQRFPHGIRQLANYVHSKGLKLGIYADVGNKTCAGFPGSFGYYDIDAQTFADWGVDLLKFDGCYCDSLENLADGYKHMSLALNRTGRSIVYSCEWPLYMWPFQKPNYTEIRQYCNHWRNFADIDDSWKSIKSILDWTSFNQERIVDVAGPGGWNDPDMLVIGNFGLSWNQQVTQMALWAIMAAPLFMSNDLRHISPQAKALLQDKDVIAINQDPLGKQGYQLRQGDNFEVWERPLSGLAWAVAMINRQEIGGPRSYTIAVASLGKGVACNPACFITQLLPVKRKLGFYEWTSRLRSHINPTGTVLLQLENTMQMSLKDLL
How it was run: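 AC50 values come from Hill-equation fits of normalised 4-methylumbelliferone fluorescence (365/440 nm, read after NaOH/glycine stop). Enzyme source: spleen homogenate; substrate 1 mM final; pH 5.0 citrate buffer; 40 min at 37C; compound titration 0.5 nM–58 uM.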

outcome, inactive:
CN(C)C=Nc1nc2ccccc2nc1N1CCCC1, Cn1c(=O)c2c(nc(NCc3ccc4c(c3)OCO4)n2Cc2ccc(F)cc2)n(C)c1=O, COc1cc(CNc2ccc(N3CCCC3)cc2)ccc1OCc1ccccc1F, O=c1cc(-c2ccccc2)[nH]c2[nH]n(-c3ccccc3)c(=O)c12, COCCNc1c(-c2ccc(O)cc2)nc2ccc(Cl)cn12, Cc1ccc(N2CC(C(=O)NCc3ccc(C)n3C)CC2=O)cc1 (stereo unspecified), O=c1oc2ccc(Br)cc2cc1-c1nc2c(s1)CCc1ccccc1-2, Cc1cccn2c(=O)c3cc(C#N)c(=NC(=O)c4cccs4)n(CCCOC(C)C)c3nc12, COc1ccc(/C=c2\s/c(=C/C(=O)c3ccc(C)cc3)[nH]c2=O)cc1OC, CN(C(=O)N1CCN(S(=O)(=O)c2ccccc2)CC1)c1ccccc1, O=S(=O)(c1ccccc1F)N1CCOCC1, CCn1c2ccccc2c2nnc(NN)nc21, COc1ccc(NS(=O)(=O)c2ccc(O)c(NC(=O)c3cc4c(C)nn(-c5ccc(F)cc5)c4s3)c2)cc1, COCCSc1nc(N)c2c3c(sc2n1)CN(C)CC3, Cc1c(C#N)c(N)nc2c3c(sc12)NC(=O)CC3c1ccc(Cl)cc1 (stereo unspecified), CCS(=O)(=O)N1Cc2ccccc2CC1C(=O)Nc1ccc(NC(C)=O)cc1 (stereo unspecified), N#C/C(=C\c1cc(O)c(O)c(O)c1)C(N)=O, O=[N+]([O-])c1ccccc1Nc1ccc(O)cc1, COc1ccc(/C=C/c2nnc(NC(=O)COc3ccc(Cl)cc3)s2)cc1, COc1ccc(-c2cc(=O)c(C(=O)c3ccc(C)cc3)n[nH]2)cc1, S=C(NCCc1ccccc1)N1CCn2cccc2C1c1ccncc1 (stereo unspecified), c1ccc(-n2c(-c3cccs3)nc3nc4ccccc4nc32)cc1, CC1S/C(=N\N=C\c2cccc([N+](=O)[O-])c2)N(C(C)(C)C)C1=O (stereo unspecified), CNC(=S)/N=C(\Nc1ccc(C)cc1)c1ccccc1, CCc1sc(-c2cc3ccc(O)cc3oc2=O)nc1-c1ccc(C)cc1, CC/C(=C(\c1ccccc1)c1ccc(OCCN(C)C)cc1)c1ccccc1, C=C(C)CC(NCc1ccco1)c1ccc(OC)cc1 (stereo unspecified), O=C(O)c1c(-c2ccccc2)c2oc3ccccc3c2[nH]c1=O, CC(=O)Nc1ccc(S(=O)(=O)/N=C2/NC(=O)/C(=C\c3ccco3)S2)cc1, COC(=O)c1ccc(C(=O)OC)c(NC(=S)N2CCOCC2)c1, COc1ccc(/C=C/c2nnc(NC(=O)CSc3ccccc3)s2)cc1, COc1ccc(C(=O)N2CCn3c(C)ccc3C2C)cc1 (stereo unspecified), CC(=O)c1ccc(S(=O)(=O)N2CCOCC2)cc1, CCC1OC23CCCCC2C(C#N)(C(=N)O3)C1(C#N)C#N (stereo unspecified), O=C(O)Cc1sc(-c2cc3ccccc3oc2=O)nc1-c1ccc(-c2ccccc2)cc1, Cc1ccc(S(=O)(=O)NN2C(=O)/C(=C\c3ccc(Cl)cc3)SC2=S)cc1
